The supplement of paper PMC10849652
About 8,800 targets were measured; listed, in parts, are those with a hit and a random draw of the rest. About 0.5% of all pairs of compound and target were hits.

Chain of UniProt O95248 (O95248 whole entry, looked up): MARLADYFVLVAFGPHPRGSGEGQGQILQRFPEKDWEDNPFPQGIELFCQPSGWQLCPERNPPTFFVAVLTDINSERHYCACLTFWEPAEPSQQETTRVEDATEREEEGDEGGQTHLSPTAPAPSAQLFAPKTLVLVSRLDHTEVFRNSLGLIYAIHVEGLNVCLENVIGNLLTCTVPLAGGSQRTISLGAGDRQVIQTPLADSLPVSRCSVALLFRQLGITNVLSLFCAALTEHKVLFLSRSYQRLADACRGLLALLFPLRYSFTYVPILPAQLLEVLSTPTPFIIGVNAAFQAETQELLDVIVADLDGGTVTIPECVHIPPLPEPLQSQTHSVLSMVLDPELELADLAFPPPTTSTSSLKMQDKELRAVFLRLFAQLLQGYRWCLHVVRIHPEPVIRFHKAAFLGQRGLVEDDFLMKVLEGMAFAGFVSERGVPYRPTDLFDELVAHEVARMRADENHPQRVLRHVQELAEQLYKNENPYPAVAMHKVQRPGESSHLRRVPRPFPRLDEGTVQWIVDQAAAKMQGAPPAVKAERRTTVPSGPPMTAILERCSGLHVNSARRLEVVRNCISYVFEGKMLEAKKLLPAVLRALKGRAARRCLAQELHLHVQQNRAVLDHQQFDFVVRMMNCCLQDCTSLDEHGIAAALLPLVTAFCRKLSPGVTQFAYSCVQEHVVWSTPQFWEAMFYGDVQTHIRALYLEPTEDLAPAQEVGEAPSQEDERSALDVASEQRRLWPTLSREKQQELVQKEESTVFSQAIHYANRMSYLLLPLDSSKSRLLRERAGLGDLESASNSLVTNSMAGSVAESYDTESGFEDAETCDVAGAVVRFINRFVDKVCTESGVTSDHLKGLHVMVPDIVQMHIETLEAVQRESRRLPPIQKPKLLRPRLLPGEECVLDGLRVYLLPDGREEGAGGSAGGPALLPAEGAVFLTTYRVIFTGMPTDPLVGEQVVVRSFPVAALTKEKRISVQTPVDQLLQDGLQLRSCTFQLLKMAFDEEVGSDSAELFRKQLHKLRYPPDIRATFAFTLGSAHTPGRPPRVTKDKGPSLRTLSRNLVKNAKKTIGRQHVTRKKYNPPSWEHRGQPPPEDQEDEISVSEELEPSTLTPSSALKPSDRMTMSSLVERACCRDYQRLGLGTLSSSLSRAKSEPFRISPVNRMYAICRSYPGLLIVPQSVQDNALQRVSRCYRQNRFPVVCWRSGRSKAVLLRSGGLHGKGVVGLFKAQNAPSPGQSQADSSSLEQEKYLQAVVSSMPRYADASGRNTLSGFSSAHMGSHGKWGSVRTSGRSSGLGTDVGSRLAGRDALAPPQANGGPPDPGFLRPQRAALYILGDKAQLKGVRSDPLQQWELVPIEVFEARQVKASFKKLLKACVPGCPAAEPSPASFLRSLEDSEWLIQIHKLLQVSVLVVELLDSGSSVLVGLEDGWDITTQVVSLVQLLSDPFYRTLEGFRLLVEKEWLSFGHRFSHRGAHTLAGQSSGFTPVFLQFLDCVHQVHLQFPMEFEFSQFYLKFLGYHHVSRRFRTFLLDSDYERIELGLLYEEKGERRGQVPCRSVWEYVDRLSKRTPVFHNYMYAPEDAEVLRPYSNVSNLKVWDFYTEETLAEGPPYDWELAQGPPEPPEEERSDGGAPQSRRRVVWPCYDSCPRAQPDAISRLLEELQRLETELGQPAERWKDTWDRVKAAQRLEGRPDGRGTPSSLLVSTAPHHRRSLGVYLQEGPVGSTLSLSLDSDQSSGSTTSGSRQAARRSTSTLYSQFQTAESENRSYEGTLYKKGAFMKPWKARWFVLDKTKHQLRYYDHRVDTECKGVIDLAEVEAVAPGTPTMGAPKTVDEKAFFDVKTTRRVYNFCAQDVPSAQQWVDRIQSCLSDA
Chain of UniProt Q9H1K0 (Q9H1K0 whole entry, looked up): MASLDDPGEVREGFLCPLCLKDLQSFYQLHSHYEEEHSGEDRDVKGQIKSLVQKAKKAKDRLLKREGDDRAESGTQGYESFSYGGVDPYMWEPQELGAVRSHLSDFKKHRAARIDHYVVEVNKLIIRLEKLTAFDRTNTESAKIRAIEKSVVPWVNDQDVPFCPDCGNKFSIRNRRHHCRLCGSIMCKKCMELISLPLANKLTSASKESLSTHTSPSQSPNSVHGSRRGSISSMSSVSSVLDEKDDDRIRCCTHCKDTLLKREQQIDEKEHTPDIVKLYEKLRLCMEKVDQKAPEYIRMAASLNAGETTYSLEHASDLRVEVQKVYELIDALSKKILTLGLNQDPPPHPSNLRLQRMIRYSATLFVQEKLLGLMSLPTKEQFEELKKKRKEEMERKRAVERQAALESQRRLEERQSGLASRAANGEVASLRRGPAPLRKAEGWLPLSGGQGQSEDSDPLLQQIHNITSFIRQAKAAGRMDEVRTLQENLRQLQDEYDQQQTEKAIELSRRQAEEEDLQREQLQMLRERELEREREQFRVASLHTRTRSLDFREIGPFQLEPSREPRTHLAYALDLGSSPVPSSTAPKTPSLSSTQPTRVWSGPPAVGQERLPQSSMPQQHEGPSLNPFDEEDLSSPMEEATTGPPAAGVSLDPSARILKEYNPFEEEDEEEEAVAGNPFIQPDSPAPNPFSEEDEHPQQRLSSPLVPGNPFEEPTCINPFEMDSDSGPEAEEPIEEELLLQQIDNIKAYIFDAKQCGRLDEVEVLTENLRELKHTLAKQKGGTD
Chain of UniProt Q15287 (Q15287 whole entry, looked up): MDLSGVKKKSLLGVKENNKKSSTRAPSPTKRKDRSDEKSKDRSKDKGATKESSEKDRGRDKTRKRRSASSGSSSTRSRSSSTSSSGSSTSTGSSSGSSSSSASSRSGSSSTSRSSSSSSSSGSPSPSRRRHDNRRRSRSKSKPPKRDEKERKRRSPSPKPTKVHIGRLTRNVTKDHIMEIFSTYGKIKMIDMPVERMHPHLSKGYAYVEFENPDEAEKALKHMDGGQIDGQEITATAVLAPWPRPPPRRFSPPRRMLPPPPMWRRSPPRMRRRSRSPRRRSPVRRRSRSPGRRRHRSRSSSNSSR
Chain of UniProt P31040 (P31040 whole entry, looked up): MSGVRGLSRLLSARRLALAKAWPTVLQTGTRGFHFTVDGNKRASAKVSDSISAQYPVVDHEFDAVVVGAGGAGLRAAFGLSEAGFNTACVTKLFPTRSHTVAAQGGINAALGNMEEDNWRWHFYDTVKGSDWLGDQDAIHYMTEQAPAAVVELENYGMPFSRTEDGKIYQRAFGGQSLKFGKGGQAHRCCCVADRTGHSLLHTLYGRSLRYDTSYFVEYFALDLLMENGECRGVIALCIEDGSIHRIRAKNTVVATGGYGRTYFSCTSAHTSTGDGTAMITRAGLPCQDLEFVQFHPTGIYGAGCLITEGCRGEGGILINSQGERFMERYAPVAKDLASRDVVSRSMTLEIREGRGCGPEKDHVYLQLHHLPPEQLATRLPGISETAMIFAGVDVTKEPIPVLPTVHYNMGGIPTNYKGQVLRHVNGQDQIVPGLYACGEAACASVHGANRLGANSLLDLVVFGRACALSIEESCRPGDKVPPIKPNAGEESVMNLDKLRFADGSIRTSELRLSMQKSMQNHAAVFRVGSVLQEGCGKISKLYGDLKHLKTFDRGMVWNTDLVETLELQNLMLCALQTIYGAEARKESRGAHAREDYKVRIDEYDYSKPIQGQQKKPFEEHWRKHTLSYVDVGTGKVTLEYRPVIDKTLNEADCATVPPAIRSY
Chain of UniProt Q9HBH5 (Q9HBH5 whole entry, looked up): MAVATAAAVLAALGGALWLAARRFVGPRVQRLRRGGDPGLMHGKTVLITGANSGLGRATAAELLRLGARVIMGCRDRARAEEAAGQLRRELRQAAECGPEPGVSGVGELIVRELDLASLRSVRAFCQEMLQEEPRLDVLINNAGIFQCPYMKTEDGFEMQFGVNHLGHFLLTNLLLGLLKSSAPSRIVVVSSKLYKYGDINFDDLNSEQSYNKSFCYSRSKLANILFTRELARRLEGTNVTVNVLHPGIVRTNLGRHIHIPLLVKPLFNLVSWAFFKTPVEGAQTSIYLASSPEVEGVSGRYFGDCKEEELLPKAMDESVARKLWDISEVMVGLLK
Chain of UniProt Q9H0U4 (Q9H0U4 whole entry, looked up): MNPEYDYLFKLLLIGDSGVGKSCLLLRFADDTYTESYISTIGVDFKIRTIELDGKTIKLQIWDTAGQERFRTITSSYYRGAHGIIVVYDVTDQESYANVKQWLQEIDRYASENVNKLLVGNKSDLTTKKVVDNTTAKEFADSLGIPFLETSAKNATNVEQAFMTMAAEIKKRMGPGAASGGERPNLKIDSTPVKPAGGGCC
Chain of UniProt Q96DM3 (Q96DM3 whole entry, looked up): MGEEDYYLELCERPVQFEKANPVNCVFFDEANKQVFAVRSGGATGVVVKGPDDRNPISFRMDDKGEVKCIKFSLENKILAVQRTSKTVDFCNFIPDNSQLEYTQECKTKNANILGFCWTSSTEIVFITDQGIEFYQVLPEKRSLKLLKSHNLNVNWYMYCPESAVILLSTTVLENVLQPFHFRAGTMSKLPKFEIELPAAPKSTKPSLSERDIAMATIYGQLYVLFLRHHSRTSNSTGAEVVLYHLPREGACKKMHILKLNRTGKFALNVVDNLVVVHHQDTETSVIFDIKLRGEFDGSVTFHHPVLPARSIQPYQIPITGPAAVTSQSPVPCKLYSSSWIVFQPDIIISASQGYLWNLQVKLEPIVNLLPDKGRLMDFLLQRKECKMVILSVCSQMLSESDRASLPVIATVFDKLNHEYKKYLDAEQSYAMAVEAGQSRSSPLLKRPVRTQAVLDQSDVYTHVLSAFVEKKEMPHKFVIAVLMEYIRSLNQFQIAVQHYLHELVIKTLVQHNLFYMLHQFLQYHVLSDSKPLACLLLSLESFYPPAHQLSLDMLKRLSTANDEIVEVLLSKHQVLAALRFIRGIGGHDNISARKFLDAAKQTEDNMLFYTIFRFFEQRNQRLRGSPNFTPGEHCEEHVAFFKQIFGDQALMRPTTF

What follows are targets tested with CC1=C(C2=C(C=C1)C(=O)C3=CC=CC=C3N2CCCN)C (assay: log2 fold change, soluble protein after heating vs DMSO (PISA); higher = thermal stabilisation; K562 lysate, 10 uM; active = over 0.2 and 3.5 SD of the protein, either way, in both replicates (recomputed)).
How it was run: (§1)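 K562 pellets were dounce-homogenised in PBS pH 7.4 containing 1 mM MgCl2, and the crude extract, at 1 mg/mL protein, was exposed to 10 μM compound for 30 min. Aliquots were heated for 3 min across 48°C-58°C, pooled, brought to 0.5% NP-40 at 4°C and spun at 21,000xg for 90 min, with the supernatant taken as soluble protein. TMTpro 16plex LC-MS/MS with equalised channel sums quantified that protein. Values are log-two fold changes in thermal stability relative to solvent controls, taken from duplicates.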
SEC62 (UniProt Q99442) was tested, and the log2 fold change was -0.006 (inactive).
RPL28 (UniProt P46779) was tested, and the log2 fold change was -0.066 (inactive).
In the case of SBF1 isoform 4 (UniProt O95248), the log2 fold change is reported as -0.039 (inactive).
For SEC16A isoform 5 (UniProt O15027), the log2 fold change was 0.004 (inactive).
With SEH1L isoform 1 (UniProt Q96EE3) the log2 fold change was -0.014 (inactive).
For RDH14 (UniProt Q9HBH5), the log2 fold change was 0.053 (inactive).
With RFC3 (UniProt P40938) the log2 fold change was -0.034 (inactive).
With RAB1B (UniProt Q9H0U4) the log2 fold change was -0.014 (inactive).
With RRAGA (UniProt Q7L523) the log2 fold change was -0.089 (inactive).
In the case of RAB3IL1 (UniProt E9PK89), the log2 fold change is reported as 0.071 (inactive).
RBM42 (UniProt Q9BTD8) was tested, and the log2 fold change was 0.04 (inactive).
With RBSN (UniProt Q9H1K0) the log2 fold change was -0.032 (inactive).
For RAC2 (UniProt P15153), the log2 fold change was 0.017 (inactive).
In the case of RSU1 (UniProt Q15404), the log2 fold change is reported as -0.022 (inactive).
For RPL37A (UniProt P61513), the log2 fold change was -0.032 (inactive).
QRSL1 (UniProt Q9H0R6) was tested, and the log2 fold change was -0.073 (inactive).
With RBBP8 isoform 2 (UniProt Q99708) the log2 fold change was -0.018 (inactive).
In the case of RASA2 (UniProt Q15283), the log2 fold change is reported as 0.004 (inactive).
In the case of RIOK3 (UniProt O14730), the log2 fold change is reported as -0.023 (inactive).
RMC1 (UniProt Q96DM3) was tested, and the log2 fold change was -0.018 (inactive).
RPS6KB1 (UniProt P23443) was tested, and the log2 fold change was 0.01 (inactive).
For RCAN1 (UniProt P53805), the log2 fold change was -0.027 (inactive).
For RNF40 (UniProt O75150), the log2 fold change was -0.01 (inactive).
RNPS1 (UniProt Q15287) was tested, and the log2 fold change was 0.003 (inactive).
For RAI14 isoform 2 (UniProt Q9P0K7), the log2 fold change was -0.024 (inactive).
For SDHA (UniProt P31040), the log2 fold change was 0.008 (inactive).
SCCPDH (UniProt Q8NBX0) was tested, and the log2 fold change was -0.068 (inactive).
For RPS6KA1 (UniProt Q15418), the log2 fold change was -0.035 (inactive).
With RBM22 (UniProt Q9NW64) the log2 fold change was -0.014 (inactive).
In the case of RPS26P11 (UniProt Q5JNZ5), the log2 fold change is reported as -0.034 (inactive).
For RTN4IP1 (UniProt Q8WWV3), the log2 fold change was -0.011 (inactive).
In the case of ROCK1 (UniProt Q13464), the log2 fold change is reported as -0.041 (inactive).
For RPL8 (UniProt P62917), the log2 fold change was -0.045 (inactive).
For RPL36AL (UniProt Q969Q0), the log2 fold change was 0.068 (inactive).

Each target was assayed with CC1=C(C=C(C=C1)NC(=O)C2=CC(=CC=C2)C(C)(C)C#N)NC3=CC4=C(C=C3)N=CN(C4=O)C in the same assay as above.
How it was run: as §1
In the case of SEC62 (UniProt Q99442), the log2 fold change is reported as 0.022 (inactive).
In the case of RPL28 (UniProt P46779), the log2 fold change is reported as -0.021 (inactive).
With SBF1 isoform 4 (UniProt O95248) the log2 fold change was -0.012 (inactive).
In the case of SEC16A isoform 5 (UniProt O15027), the log2 fold change is reported as -0.121 (inactive).
In the case of SEH1L isoform 1 (UniProt Q96EE3), the log2 fold change is reported as 0.015 (inactive).
With RDH14 (UniProt Q9HBH5) the log2 fold change was -0.073 (inactive).
With RFC3 (UniProt P40938) the log2 fold change was 0.002 (inactive).
With RAB1B (UniProt Q9H0U4) the log2 fold change was -0.036 (inactive).
With RRAGA (UniProt Q7L523) the log2 fold change was 0.079 (inactive).
RAB3IL1 (UniProt E9PK89) was tested, and the log2 fold change was 0.025 (inactive).
With RBM42 (UniProt Q9BTD8) the log2 fold change was -0.028 (inactive).
In the case of RBSN (UniProt Q9H1K0), the log2 fold change is reported as 0.044 (inactive).
For RAC2 (UniProt P15153), the log2 fold change was -0.022 (inactive).
For RSU1 (UniProt Q15404), the log2 fold change was -0.017 (inactive).
For RPL37A (UniProt P61513), the log2 fold change was 0.038 (inactive).
In the case of QRSL1 (UniProt Q9H0R6), the log2 fold change is reported as -0.041 (inactive).
With RBBP8 isoform 2 (UniProt Q99708) the log2 fold change was -0.066 (inactive).
In the case of RASA2 (UniProt Q15283), the log2 fold change is reported as 0.033 (inactive).
In the case of RIOK3 (UniProt O14730), the log2 fold change is reported as 0.001 (inactive).
RMC1 (UniProt Q96DM3) was tested, and the log2 fold change was 0.009 (inactive).
With RPS6KB1 (UniProt P23443) the log2 fold change was -0.029 (inactive).
With RCAN1 (UniProt P53805) the log2 fold change was 0.085 (inactive).
With RNF40 (UniProt O75150) the log2 fold change was -0.001 (inactive).
In the case of RNPS1 (UniProt Q15287), the log2 fold change is reported as -0.057 (inactive).
In the case of RAI14 isoform 2 (UniProt Q9P0K7), the log2 fold change is reported as 0.01 (inactive).
For SDHA (UniProt P31040), the log2 fold change was 0.014 (inactive).
In the case of SCCPDH (UniProt Q8NBX0), the log2 fold change is reported as 0.055 (inactive).
With RPS6KA1 (UniProt Q15418) the log2 fold change was -0.043 (inactive).
In the case of RBM22 (UniProt Q9NW64), the log2 fold change is reported as 0.043 (inactive).
For RPS26P11 (UniProt Q5JNZ5), the log2 fold change was 0.024 (inactive).
In the case of RTN4IP1 (UniProt Q8WWV3), the log2 fold change is reported as -0.008 (inactive).
For ROCK1 (UniProt Q13464), the log2 fold change was 0.006 (inactive).
In the case of RPL8 (UniProt P62917), the log2 fold change is reported as -0.076 (inactive).
With RPL36AL (UniProt Q969Q0) the log2 fold change was -0.038 (inactive).

These targets were tested with CC1=C(C=C(C=C1)NC(=O)C2=CC(=CC=C2)N(C)C)NC(=O)C3=CC=C(C=C3)O in the same assay as above.
How it was run: as §1
With SEC62 (UniProt Q99442) the log2 fold change was 0.002 (inactive).
RPL28 (UniProt P46779) was tested, and the log2 fold change was 0.012 (inactive).
With SBF1 isoform 4 (UniProt O95248) the log2 fold change was 0.054 (inactive).
For SEC16A isoform 5 (UniProt O15027), the log2 fold change was 0.011 (inactive).
In the case of SEH1L isoform 1 (UniProt Q96EE3), the log2 fold change is reported as 0.017 (inactive).
With RDH14 (UniProt Q9HBH5) the log2 fold change was 0.032 (inactive).
In the case of RFC3 (UniProt P40938), the log2 fold change is reported as 0.042 (inactive).
In the case of RAB1B (UniProt Q9H0U4), the log2 fold change is reported as -0.011 (inactive).
With RRAGA (UniProt Q7L523) the log2 fold change was 0.343 (inactive).
RAB3IL1 (UniProt E9PK89) was tested, and the log2 fold change was 0.135 (inactive).
RBM42 (UniProt Q9BTD8) was tested, and the log2 fold change was -0.005 (inactive).
For RBSN (UniProt Q9H1K0), the log2 fold change was 0.003 (inactive).
With RAC2 (UniProt P15153) the log2 fold change was 0.045 (inactive).
With RSU1 (UniProt Q15404) the log2 fold change was -0.027 (inactive).
In the case of RPL37A (UniProt P61513), the log2 fold change is reported as 0.004 (inactive).
QRSL1 (UniProt Q9H0R6) was tested, and the log2 fold change was 0.027 (inactive).
RBBP8 isoform 2 (UniProt Q99708) was tested, and the log2 fold change was -0.006 (inactive).
For RASA2 (UniProt Q15283), the log2 fold change was 0.019 (inactive).
In the case of RIOK3 (UniProt O14730), the log2 fold change is reported as 0.011 (inactive).
With RMC1 (UniProt Q96DM3) the log2 fold change was 0.005 (inactive).
With RPS6KB1 (UniProt P23443) the log2 fold change was -0.01 (inactive).
In the case of RCAN1 (UniProt P53805), the log2 fold change is reported as -0.02 (inactive).
For RNF40 (UniProt O75150), the log2 fold change was -0.006 (inactive).
RNPS1 (UniProt Q15287) was tested, and the log2 fold change was -0.032 (inactive).
RAI14 isoform 2 (UniProt Q9P0K7) was tested, and the log2 fold change was 0.024 (inactive).
With SDHA (UniProt P31040) the log2 fold change was -0.015 (inactive).
SCCPDH (UniProt Q8NBX0) was tested, and the log2 fold change was -0.098 (inactive).
RPS6KA1 (UniProt Q15418) was tested, and the log2 fold change was -0.052 (inactive).
For RBM22 (UniProt Q9NW64), the log2 fold change was -0.01 (inactive).
With RPS26P11 (UniProt Q5JNZ5) the log2 fold change was 0.025 (inactive).
With RTN4IP1 (UniProt Q8WWV3) the log2 fold change was -0.015 (inactive).
For ROCK1 (UniProt Q13464), the log2 fold change was 0.024 (inactive).
With RPL8 (UniProt P62917) the log2 fold change was -0.013 (inactive).
In the case of RPL36AL (UniProt Q969Q0), the log2 fold change is reported as 0.013 (inactive).
